Experimental data as given in PubChem BioAssay (NCI).
This is part of a sample that, as a whole, favours compounds with a hit. Of some 79,000 tested, about 15% had one in any assay. Calls of active or inactive are those of the source. Cut-off read from the data, not from the text of the source: active = growth inhibition above about 70%; inactive = the rest.

Experiments:
[1] = NCI Yeast Anticancer Drug Screen. Data for the rad50 strain (AID 155);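 note: 0% = growth of vehicle-only cultures of the same strain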; details: S. cerevisiae rad50 strain growth inhibition; at 50.0 µM; stronger effect = higher value
Summary of the method: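 A DNA repair-deficient yeast mutant serves as the test organism; compound-induced growth inhibition is calculated against vehicle-treated cells.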

[2] = NCI Yeast Anticancer Drug Screen. Data for the mec2-1 strain (AID 157); details: S. cerevisiae mec2-1 strain, at 50.0 µM, stronger effect = higher value
Summary of the method: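 Using mec2-1 yeast: add compound, measure growth, express inhibition versus vehicle-treated cultures.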

[3] = NCI Yeast Anticancer Drug Screen. Data for the sgs1 mgt1 strain (AID 161);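 note: 0% = growth of cultures given vehicle only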; details: S. cerevisiae sgs1 mgt1 strain, at 50.0 µM, stronger effect = higher value
Summary of the method: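 Compounds are added to genetically altered yeast, and growth is compared with cultures given vehicle alone to give percent inhibition.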

[4] = NCI Yeast Anticancer Drug Screen. Data for the cln2 rad14 strain (AID 165);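 note: 0% = growth equal to vehicle treated cultures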; details: S. cerevisiae cln2 rad14 strain, at 50.0 µM, stronger effect = higher value
Summary of the method: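 Yeast strain cln2 rad14, bearing defects in cell cycle control and DNA repair, serves as the test system; values reflect growth inhibition compared with vehicle.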

[5] = NCI Yeast Anticancer Drug Screen. Data for the bub3 strain (AID 167); details: S. cerevisiae bub3 mutant strain, at 50.0 µM, stronger effect = higher value
Summary of the method: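 Inhibition values come from growth of compound-treated mutant yeast normalised to vehicle-treated controls.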

[6] = NCI Yeast Anticancer Drug Screen. Data for the mlh1 rad18 strain (AID 175); details: S. cerevisiae mlh1 rad18 strain growth inhibition; at 50.0 µM; stronger effect = higher value
Summary of the method: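 Steps: expose repair-defective yeast to compound; measure growth; express inhibition against vehicle-treated controls.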

Measured: growth inhibition

O=c1c(Cc2ccccc2)c(O)cc2n1CCC2
inactive: [1] -14.5% | [2] -14.4% | [3] -10.7% | [4] 8.75% | [5] -5.25% | [6] -10.9%

CCOC(=O)CN=NNc1ccc([N+](=O)[O-])cc1
inactive: [1] 10.3% | [2] 8.85% | [3] -3.5% | [4] -42.2% | [5] 21.1% | [6] 7.7%

CC(=O)C1=C(O)C2(O)C(=O)c3c(c(C)c4ccc(C)c(O)c4c3O)CC2C(N)C1=O (stereo unspecified)
inactive: [1] 9.85% | [2] 38.1% | [3] 14.2% | [4] 11.7% | [5] 19% | [6] 4%

CCCCCCCNC(C)=O
inactive: [1] 14.1% | [2] 15.5% | [3] 3.6% | [4] 10.1% | [5] -0.7% | [6] -5%

O=C(C1OC1c1cccc([N+](=O)[O-])c1)C12CC3CC(CC(C3)C1)C2 (stereo unspecified)
inactive: [1] 12.5% | [2] 32% | [3] 37.2% | [4] 17.1% | [5] 53% | [6] 54.5%

Nc1nc(-c2ccc([N+](=O)[O-])cc2)cc(-c2cc(-c3ccc([N+](=O)[O-])cc3)nc(N)n2)n1
inactive: [1] 5.05% | [2] 6.7% | [3] -9.8% | [4] 14.7% | [5] -17.4% | [6] 6.6%

Cc1ccc(S(=O)(=O)CC(=O)CC(=O)C(=O)Nc2ccc(Cl)cc2C)cc1
inactive: [1] 11.2% | [2] -0.3% | [3] -7.95% | [4] -22.4% | [5] -0.75% | [6] 27.3%

CCN(CC)CCOC(=O)c1ccc(N=Nc2cc(NC(C)=O)ccc2O)cc1
inactive: [1] 3.35% | [2] -3.7% | [3] -0.7% | [4] 4.15% | [5] 2.35% | [6] 5.05%

COc1ccc(-c2c3c([nH]c(=S)c2C#N)CCC3)cc1
inactive: [1] 8.65% | [2] 4.5% | [3] 33% | [4] 22.7% | [5] 28.7% | [6] 34.4%

COc1cc(CC2c3cc(OC)c(OC)cc3CCN2C)ccc1O (stereo unspecified)
inactive: [1] -22.3% | [2] -17.9% | [3] -5.75% | [4] -9.2% | [5] -15.6% | [6] -3.35%

CC(C)NC(=O)Oc1ccccc1C(=O)OCc1ccccc1
inactive: [1] -0.45% | [2] 14.1% | [3] 28.9% | [4] -15.1% | [5] 13.4% | [6] 21.2%

O=C(O)CSc1ccccc1
inactive: [1] 39.5% | [2] 18.4% | [3] 17.8% | [4] 13.3% | [5] 20.6% | [6] 0.15%

CC(=O)Nc1ccc(/C=N/NC(=O)COCC(=O)N/N=C/c2ccc(NC(C)=O)cc2)cc1
inactive: [1] 7.8% | [2] 11.1% | [3] 0.15% | [5] -3.2% | [6] -9.65%
active: [4] 86.3%

C#CCN1CCCC1
inactive: [1] -9.4% | [2] -4.35% | [3] -11% | [4] 22.1% | [5] 27.7% | [6] 10.2%

COc1ccc([N+](=O)[O-])c2c(NCC(O)CO)ccnc12 (stereo unspecified)
inactive: [1] -0.35% | [2] -11% | [3] -9.7% | [4] -8.2% | [5] -25.1% | [6] -47.2%

CCOC(=O)C(=O)N1Cc2cc3c(cc2C2CC(O)C(O)CC21)OCO3 (stereo unspecified)
inactive: [1] -8.2% | [2] -3.9% | [3] -1.1% | [4] 6.05% | [5] 2.85% | [6] 5.85%

CCc1cc(COC(C)=O)on1
inactive: [1] 5.35% | [2] -18.5% | [3] -8.4% | [4] -35.9% | [5] -1.9% | [6] -2.6%

O=C(CC(=O)N1N=C(n2ccc3ccccc32)CC1c1ccccc1)Nc1cccc(Cl)c1 (stereo unspecified)
inactive: [1] -35.5% | [2] -15.3% | [3] -11.8% | [4] 12.1% | [5] -3.5% | [6] -5.85%

O=c1ccn2n1Cc1ccccc1C2
inactive: [1] -25.9% | [2] -20.8% | [3] -17.9% | [4] 13.3% | [5] -6.05% | [6] -20.6%

CC(=O)OCCOC(=O)Nc1cccc2ccccc12
inactive: [1] -9.85% | [2] -7.9% | [3] -1.3% | [4] 30.9% | [5] 2.65% | [6] -0.6%

CCC(/C=N/Nc1ccc([N+](=O)[O-])cc1[N+](=O)[O-])(CC)CC
inactive: [1] -2.85% | [2] -8.75% | [3] -6.25% | [4] 0.25% | [5] -2.85% | [6] 6.8%

CC12CCC3c4ccc(OC(=O)C56C=CC(=O)C5C5C=CC6CC5)cc4CCC3C1CCC2=O (stereo unspecified)
inactive: [1] 11.6% | [2] -16.8% | [3] -2.2% | [4] 16.1% | [5] -4.05% | [6] 0.05%

O=C(Cc1ccccc1)NCc1ccccc1Cl
inactive: [1] -1.05% | [2] 9.2% | [3] 5.65% | [4] 0.05% | [5] 9.75% | [6] 6.05%

CCC(Oc1ccc(Cl)cc1Cl)C(=O)O (stereo unspecified)
inactive: [1] -4.4% | [2] -9.8% | [3] -8.65% | [4] -8.25% | [5] -10.2% | [6] -1.75%

COc1ccccc1/C=C1/C(=O)ON=C1C
inactive: [1] 0.05% | [2] -21.1% | [3] -11.9% | [4] 9.6% | [5] -17.1% | [6] -18.5%

Cc1c(N=Nc2cccc(Cl)c2)c(-c2ccccc2)nn1C(N)=S
inactive: [2] 45% | [4] 12.4%
active: [1] 80.3% | [3] 96.8% | [5] 91.5% | [6] 92.5%

CC(=O)Nc1cc(C)c(C(=O)O)c(C)c1
inactive: [1] -26.5% | [2] -19.4% | [3] -9.35% | [4] -18.1% | [5] -24.9% | [6] -21.4%

Cc1nnc2n1N=C(c1ccccc1)C(c1ccccc1)S2 (stereo unspecified)
inactive: [1] 31.8% | [2] 29.9% | [3] 33.5% | [4] 25.9% | [5] 57.4% | [6] 40.3%

CCOC(=O)c1[nH]c(C)c(C(=O)OC(C)(C)C)c1C
inactive: [1] 4.55% | [2] 14.8% | [3] 0.35% | [4] 10.4% | [5] -4.65% | [6] 0.45%

CN(C)c1ccc(/C=C/c2ccnc3ccc(Br)cc23)cc1
inactive: [1] 26.9% | [2] 14.9% | [3] 27.4% | [4] 14.9% | [5] 8.1% | [6] 9.35%

CCCn1c(C)nc2cc(C)cc(N)c21
inactive: [1] 19.2% | [2] 20.4% | [3] 11% | [4] -17.4% | [5] -1.15% | [6] 1.7%

O=C(CC(c1ccccc1)C1CCCN(c2ccccc2)S1(=O)=O)c1ccccc1 (stereo unspecified)
inactive: [1] 26.6% | [2] 1.2% | [3] 11.1% | [4] 16.9% | [5] -3.05% | [6] 23.1%

COc1cccc(/C=C(\C#N)C(=O)c2ccccc2)c1
inactive: [1] 4.4% | [2] 19.6% | [3] 11.2% | [4] 19.6% | [5] 13.9% | [6] 19%

COCC(O)CN1CCN(c2ccccc2OC)CC1 (stereo unspecified)
inactive: [1] -16.5% | [2] -16.6% | [3] -7.3% | [4] -14.2% | [5] 25.6% | [6] -13.2%

O=c1[nH]c(=O)c2ncn(-c3ccc([N+](=O)[O-])cn3)c2[nH]1
inactive: [1] 20.8% | [2] 7.3% | [3] 9.95% | [4] 5.4% | [5] 8.6% | [6] -27.6%

Cc1ccccc1NCC#N
inactive: [1] -23.9% | [2] -26% | [3] -19.2% | [4] -15.2% | [5] 10% | [6] -11.6%

NC(=O)C[n+]1cccc(C(=O)Nc2ccccc2)c1
inactive: [1] 17.4% | [2] 4.45% | [3] 7.25% | [4] -43.2% | [5] 23.2% | [6] 10.7%

CN(C/C=C/CN(C)C(=S)Nc1ccccc1)C(=S)Nc1ccccc1
inactive: [1] -19.1% | [2] 13.1% | [3] -20.5% | [4] -2.65% | [5] 2.85% | [6] 5.65%

NC(=O)C(c1ccccc1)c1ccnc2ccccc12 (stereo unspecified)
inactive: [1] 2.05% | [2] 4.5% | [3] 7.9% | [4] 8.05% | [5] 20.4% | [6] -21.2%

O=C(O)c1cccc(=O)o1
inactive: [1] -3.35% | [2] -16.3% | [3] -11.3% | [4] 3.35% | [5] 7.1% | [6] -1.65%

CCOc1ccc(-n2c(C)c(COC(=O)NC)c(COC(=O)NC)c2C)cc1
inactive: [1] 16.1% | [2] -5.9% | [3] 68.9% | [4] 3.8% | [5] 67.2%
active: [6] 92.5%
